In PubChem BioAssay (NCI):
About 83,000 compounds went through this panel and 20% of them were active in at least one assay; those are over-represented in the sample as a whole.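 48-hour exposure, single concentration, 96-well plates; percent growth endpoint where 0 means no net growth. Active: below 10.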 Unmarked numbers belong to inactive results. Active and inactive are the calls of the source.

Experiments:
Assay in all cases: NCI-60 one-dose screen, 48 h (100 = growth as untreated, 0 = no growth, -100 = all killed)
SK-MEL-2 melanoma = settings: 10 µM
EKVX NSCLC = settings: 10 µM unless noted
SN12C renal = settings: 10 µM unless noted
UO-31 renal = settings: 10 µM unless noted
TK-10 renal = settings: 10 µM unless noted
ACHN renal = settings: 10 µM unless noted
A498 renal = settings: 10 µM unless noted
CCRF-CEM leukemia = settings: 10 µM unless noted
MOLT-4 leukemia = settings: 10 µM unless noted
SR leukemia = settings: 10 µM unless noted
RPMI-8226 leukemia = settings: 10 µM unless noted
OVCAR-8 ovarian = settings: 10 µM unless noted
OVCAR-5 ovarian = settings: 10 µM unless noted
OVCAR-4 ovarian = settings: 10 µM unless noted
SK-OV-3 ovarian = settings: 10 µM unless noted
IGROV1 ovarian = settings: 10 µM unless noted
OVCAR-3 ovarian = settings: 10 µM unless noted
HS 578T breast = settings: 10 µM
NCI/ADR-RES ovarian = settings: 10 µM unless noted

CCN1CCN(c2nc(C)cc(N(CCCNc3ccnc4cc(Cl)ccc34)Cc3ccc4c(c3)OCO4)n2)CC1 was tested. Which growth (SK-MEL-2 melanoma) did it give?
The growth was -60.1% (active).

What about the growth (EKVX NSCLC) of the same compound?
Its growth is 35.8%.

What about the growth (SN12C renal) of the same compound?
Its growth is 30.1%.

What about the growth (UO-31 renal) of the same compound?
Its growth is -86.8% (active).

What about the growth (TK-10 renal) of the same compound?
Its growth is -70.7% (active).

And the growth (ACHN renal)?
The growth was -25% (active).

What about the growth (A498 renal) of the same compound?
The growth was -27.7% (active).

And the growth (CCRF-CEM leukemia)?
The growth was -13.5% (active).

What about the growth (MOLT-4 leukemia) of the same compound?
The growth was -14.1% (active).

And the growth (SR leukemia)?
Its growth is -45.2% (active).

And the growth (RPMI-8226 leukemia)?
The growth was -41.9% (active).

And the growth (OVCAR-8 ovarian)?
Its growth is -12.4% (active).

What about the growth (OVCAR-5 ovarian) of the same compound?
The growth was 51.6%.

What about the growth (OVCAR-4 ovarian) of the same compound?
Its growth is 2.74% (active).

What about the growth (SK-OV-3 ovarian) of the same compound?
The growth was 33.3%.

What about the growth (IGROV1 ovarian) of the same compound?
Its growth is 0.209% (active).

And the growth (OVCAR-3 ovarian)?
Its growth is -28.3% (active).

What about the growth (HS 578T breast) of the same compound?
Its growth is -44.8% (active).

And the growth (NCI/ADR-RES ovarian)?
Its growth is 30.2%.

For N#CC(C#N)=NO, which growth (SK-MEL-2 melanoma) is on record?
The growth was 100%.

What about the growth (EKVX NSCLC) of the same compound?
Its growth is 92.4%.

And the growth (SN12C renal)?
Its growth is 106%.

What about the growth (UO-31 renal) of the same compound?
The growth was 98.6%.

What about the growth (TK-10 renal) of the same compound?
The growth was 93.9%.

What about the growth (ACHN renal) of the same compound?
The growth was 98.4%.

What about the growth (A498 renal) of the same compound?
The growth was 102%.

And the growth (CCRF-CEM leukemia)?
Its growth is 87%.

What about the growth (MOLT-4 leukemia) of the same compound?
Its growth is 99.8%.

And the growth (SR leukemia)?
Its growth is 97.1%.

And the growth (RPMI-8226 leukemia)?
Its growth is 101%.

What about the growth (OVCAR-8 ovarian) of the same compound?
The growth was 103%.

What about the growth (OVCAR-5 ovarian) of the same compound?
The growth was 104%.

And the growth (OVCAR-4 ovarian)?
The growth was 113%.

And the growth (SK-OV-3 ovarian)?
The growth was 89.1%.

What about the growth (IGROV1 ovarian) of the same compound?
Its growth is 101%.

And the growth (OVCAR-3 ovarian)?
Its growth is 111%.

What about the growth (HS 578T breast) of the same compound?
The growth was 99.6%.

What about the growth (NCI/ADR-RES ovarian) of the same compound?
Its growth is 100%.

Which growth (SK-MEL-2 melanoma) does the source give for Clc1ccc2c(NCCCNCc3ccc4c(c3)OCO4)ccnc2c1 here?
Its growth is 29.3%.

And the growth (EKVX NSCLC)?
Its growth is 71.8%.

What about the growth (SN12C renal) of the same compound?
The growth was 66.6%.

What about the growth (UO-31 renal) of the same compound?
Its growth is 35.8%.

What about the growth (TK-10 renal) of the same compound?
Its growth is 78.4%.

And the growth (ACHN renal)?
The growth was 40.6%.

What about the growth (A498 renal) of the same compound?
The growth was 101%.

And the growth (CCRF-CEM leukemia)?
The growth was 41.7%.

What about the growth (MOLT-4 leukemia) of the same compound?
The growth was 25.1%.

What about the growth (SR leukemia) of the same compound?
The growth was -22.9% (active).

What about the growth (RPMI-8226 leukemia) of the same compound?
Its growth is 22%.

And the growth (OVCAR-8 ovarian)?
The growth was 30.7%.

What about the growth (OVCAR-5 ovarian) of the same compound?
The growth was 85.8%.

And the growth (OVCAR-4 ovarian)?
Its growth is 59.1%.

And the growth (SK-OV-3 ovarian)?
Its growth is 71.2%.

What about the growth (IGROV1 ovarian) of the same compound?
The growth was 57.3%.

And the growth (OVCAR-3 ovarian)?
Its growth is 63.7%.

What about the growth (HS 578T breast) of the same compound?
The growth was 78.9%.

What about the growth (NCI/ADR-RES ovarian) of the same compound?
The growth was 74.3%.

With CN(N)c1nc2sc3c(c2c(=O)[nH]1)CCCC3 as the compound, how does the growth (SK-MEL-2 melanoma) read?
Its growth is 103%.

And the growth (EKVX NSCLC)?
The growth was 86.6%.

What about the growth (SN12C renal) of the same compound?
The growth was 104%.

And the growth (UO-31 renal)?
Its growth is 72.9%.

And the growth (TK-10 renal)?
The growth was 111%.

And the growth (ACHN renal)?
Its growth is 107%.

And the growth (A498 renal)?
The growth was 101%.

And the growth (CCRF-CEM leukemia)?
Its growth is 98.9%.

What about the growth (MOLT-4 leukemia) of the same compound?
Its growth is 97.5%.

And the growth (SR leukemia)?
The growth was 104%.

And the growth (RPMI-8226 leukemia)?
The growth was 103%.

And the growth (OVCAR-8 ovarian)?
The growth was 102%.

What about the growth (OVCAR-5 ovarian) of the same compound?
Its growth is 131%.

And the growth (OVCAR-4 ovarian)?
The growth was 103%.

And the growth (IGROV1 ovarian)?
Its growth is 90.1%.

And the growth (OVCAR-3 ovarian)?
The growth was 99.7%.

What about the growth (HS 578T breast) of the same compound?
The growth was 94.6%.

What about the growth (NCI/ADR-RES ovarian) of the same compound?
Its growth is 104%.

Which results are given for Cc1cc(N2CCCC2)nc(N(CCCNc2ccnc3cc(Cl)ccc23)Cc2ccc3c(c2)OCO3)n1?
growth (SK-MEL-2 melanoma): -50.7% (active); growth (EKVX NSCLC): 35.9%; growth (SN12C renal): 29.3%; growth (UO-31 renal): -24.5% (active); growth (TK-10 renal): -12.6% (active); growth (ACHN renal): -10.7% (active); growth (A498 renal): 13.6%; growth (CCRF-CEM leukemia): 1% (active); growth (MOLT-4 leukemia): -15.4% (active); growth (SR leukemia): -36% (active); growth (RPMI-8226 leukemia): -31.2% (active); growth (OVCAR-8 ovarian): -2.12% (active); growth (OVCAR-5 ovarian): -3.2% (active); growth (OVCAR-4 ovarian): 13.5%; growth (SK-OV-3 ovarian): 53.5%; growth (IGROV1 ovarian): -7.14% (active); growth (OVCAR-3 ovarian): -32.8% (active); growth (HS 578T breast): -32.2% (active); growth (NCI/ADR-RES ovarian): 1.74% (active)

For O=C(Cn1c(=O)ccn(CCCCCCCCOc2ccc(Br)cc2)c1=O)Nc1ccc(Oc2ccc(Cl)cc2)cc1, which growth (SK-MEL-2 melanoma) is on record?
Its growth is 71%.

What about the growth (EKVX NSCLC) of the same compound?
Its growth is 50.6%.

What about the growth (SN12C renal) of the same compound?
The growth was 67.1%.

And the growth (UO-31 renal)?
The growth was 32.7%.

And the growth (TK-10 renal)?
Its growth is 69.6%.

And the growth (ACHN renal)?
The growth was 69.1%.

And the growth (A498 renal)?
The growth was 54.8%.

And the growth (CCRF-CEM leukemia)?
Its growth is 54.6%.

What about the growth (MOLT-4 leukemia) of the same compound?
Its growth is 47.6%.

What about the growth (SR leukemia) of the same compound?
The growth was 28.7%.

What about the growth (RPMI-8226 leukemia) of the same compound?
Its growth is 34.2%.

And the growth (OVCAR-8 ovarian)?
Its growth is 63.9%.

What about the growth (OVCAR-5 ovarian) of the same compound?
The growth was 108%.

And the growth (OVCAR-4 ovarian)?
Its growth is 53.4%.

What about the growth (SK-OV-3 ovarian) of the same compound?
Its growth is 65.3%.

And the growth (IGROV1 ovarian)?
The growth was 77.2%.

What about the growth (OVCAR-3 ovarian) of the same compound?
The growth was 83.7%.

And the growth (HS 578T breast)?
Its growth is 81.8%.

What about the growth (NCI/ADR-RES ovarian) of the same compound?
Its growth is 42.7%.

How did the growth (SK-MEL-2 melanoma) turn out when COc1cc(NCCN(CC(C)C)CC(C)C)c2ncc(C)cc2c1 was run?
The growth was 74.8%.

And the growth (EKVX NSCLC)?
The growth was 74.9%.

And the growth (SN12C renal)?
Its growth is 74.7%.

And the growth (UO-31 renal)?
Its growth is 64%.

What about the growth (TK-10 renal) of the same compound?
Its growth is 139%.

And the growth (ACHN renal)?
Its growth is 77.7%.

What about the growth (A498 renal) of the same compound?
The growth was 113%.

What about the growth (CCRF-CEM leukemia) of the same compound?
Its growth is 86.4%.

What about the growth (MOLT-4 leukemia) of the same compound?
The growth was 54.9%.

And the growth (SR leukemia)?
The growth was 76.3%.

What about the growth (RPMI-8226 leukemia) of the same compound?
Its growth is 62.6%.

And the growth (OVCAR-8 ovarian)?
Its growth is 68.7%.

And the growth (OVCAR-5 ovarian)?
The growth was 111%.

And the growth (OVCAR-4 ovarian)?
The growth was 34.6%.

And the growth (SK-OV-3 ovarian)?
Its growth is 88.8%.

And the growth (IGROV1 ovarian)?
The growth was 76.5%.

And the growth (OVCAR-3 ovarian)?
Its growth is 1.71% (active).

And the growth (HS 578T breast)?
The growth was 100%.

And the growth (NCI/ADR-RES ovarian)?
Its growth is 76.5%.

Which results are given for CCN1CCN(c2cc(C)nc(N(CCCNc3ccnc4cc(Cl)ccc34)Cc3ccc4c(c3)OCO4)n2)CC1?
growth (SK-MEL-2 melanoma): -67.9% (active); growth (EKVX NSCLC): 42.3%; growth (SN12C renal): 34.6%; growth (UO-31 renal): -81.9% (active); growth (TK-10 renal): -58.2% (active); growth (ACHN renal): -0.628% (active); growth (A498 renal): 27.8%; growth (CCRF-CEM leukemia): -18.1% (active); growth (MOLT-4 leukemia): -15.9% (active); growth (SR leukemia): -40.3% (active); growth (RPMI-8226 leukemia): -49.6% (active); growth (OVCAR-8 ovarian): 9.03% (active); growth (OVCAR-5 ovarian): 50.2%; growth (OVCAR-4 ovarian): 27.7%; growth (IGROV1 ovarian): 5.03% (active); growth (OVCAR-3 ovarian): -26.9% (active); growth (HS 578T breast): -27.1% (active); growth (NCI/ADR-RES ovarian): 14.2%
